Assay results taken from PubChem BioAssay.
The source made the active and inactive calls. Unless noted, no rule for the calls is given here.

How the values were obtained:
[1] = compounds binding Alexa647 anti-His antibody – biochemical, small-molecule microarray, 635 nm fluorescence, artefact control for SMM control protein annotation, primary screen (AID 1128); settings: higher = more signal;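 also: score merges feature fluorescence with signal-to-noise for each printed compound spot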
[2] = tested on: Human papillomavirus type 1a E7 protein (residues 1-88); test: HPV1a E7 small-molecule binders, primary screen, biochemical, small-molecule microarray, residues 1-88, 635 nm (AID 1129); settings: small-molecule microarray binding, fluorescence 635 nm; higher = more signal
[3] = target: Focal adhesion kinase 1 (Homo sapiens) (UniProt Q05397); test: PTK2 protein binding on printed compound slides – biochemical, small-molecule microarray, 635/667 nm fluorescence, BSA, DTT, primary screen (AID 1130); settings: 635 nm fluorescence, higher = more signal;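 also: composite of spot emission at 667 nm and signal to noise over triplicate slides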
Chain of Focal adhesion kinase 1 (Homo sapiens) (Q05397 whole entry, looked up): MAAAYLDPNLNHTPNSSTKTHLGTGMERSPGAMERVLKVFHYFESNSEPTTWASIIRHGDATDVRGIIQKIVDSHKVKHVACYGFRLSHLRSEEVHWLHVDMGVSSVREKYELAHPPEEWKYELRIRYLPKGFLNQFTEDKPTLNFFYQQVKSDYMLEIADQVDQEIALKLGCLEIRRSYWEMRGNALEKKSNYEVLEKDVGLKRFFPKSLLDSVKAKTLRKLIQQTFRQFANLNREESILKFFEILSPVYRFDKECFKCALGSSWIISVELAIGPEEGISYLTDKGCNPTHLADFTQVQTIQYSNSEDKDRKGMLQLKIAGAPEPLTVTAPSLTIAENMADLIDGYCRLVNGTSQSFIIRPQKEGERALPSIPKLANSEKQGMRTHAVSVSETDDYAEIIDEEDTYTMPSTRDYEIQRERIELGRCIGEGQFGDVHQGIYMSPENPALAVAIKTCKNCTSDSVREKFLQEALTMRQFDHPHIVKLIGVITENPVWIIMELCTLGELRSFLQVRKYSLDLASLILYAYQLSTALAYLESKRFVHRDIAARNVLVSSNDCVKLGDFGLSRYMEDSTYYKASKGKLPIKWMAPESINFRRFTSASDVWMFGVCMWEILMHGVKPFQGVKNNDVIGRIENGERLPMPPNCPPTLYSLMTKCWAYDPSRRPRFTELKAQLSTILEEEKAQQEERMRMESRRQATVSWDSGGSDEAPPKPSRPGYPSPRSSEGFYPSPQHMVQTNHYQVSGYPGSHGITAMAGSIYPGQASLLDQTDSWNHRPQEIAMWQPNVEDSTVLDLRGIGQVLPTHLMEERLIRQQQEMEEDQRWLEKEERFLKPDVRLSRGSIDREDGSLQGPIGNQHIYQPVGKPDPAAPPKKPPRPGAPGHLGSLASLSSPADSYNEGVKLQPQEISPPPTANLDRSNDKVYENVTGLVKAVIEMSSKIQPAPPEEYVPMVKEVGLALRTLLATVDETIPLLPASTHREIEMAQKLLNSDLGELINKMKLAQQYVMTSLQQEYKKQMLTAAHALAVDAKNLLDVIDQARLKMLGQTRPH

[4] = tested on: Fibrinogen (Alexa647-labelled); test: Alexa647-fibrinogen binding to printed small molecules – biochemical, small-molecule microarray, 635/667 nm fluorescence, artefact control for SMM control-protein annotation, profiling panel (AID 1131); settings: fibrinogen-A647 binding fluorescence, higher = more signal;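 also: z-score merges 667 nm fluorescence with per-spot signal-to-noise over triplicate slides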
[5] = target: Follistatin (Homo sapiens) (UniProt P19883); test: FST protein binding to printed compounds – biochemical, small-molecule microarray, 635/667 nm fluorescence, primary screen (AID 1132); settings: 635 nm fluorescence, higher = more signal
Chain of Follistatin (Homo sapiens) (P19883 whole entry, looked up): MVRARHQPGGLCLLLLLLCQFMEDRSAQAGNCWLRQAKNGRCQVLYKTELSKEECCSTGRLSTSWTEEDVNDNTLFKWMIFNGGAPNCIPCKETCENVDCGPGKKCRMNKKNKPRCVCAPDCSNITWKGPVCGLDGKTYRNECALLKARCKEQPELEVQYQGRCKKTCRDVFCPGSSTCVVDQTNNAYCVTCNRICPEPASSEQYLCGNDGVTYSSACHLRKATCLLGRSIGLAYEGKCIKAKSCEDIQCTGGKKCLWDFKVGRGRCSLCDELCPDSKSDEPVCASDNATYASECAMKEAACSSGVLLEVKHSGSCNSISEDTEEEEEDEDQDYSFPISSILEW

[6] = target: Fibroblast growth factor 2 (Homo sapiens) (UniProt P09038); test: basic fibroblast growth factor binding to printed compounds – biochemical, small-molecule microarray, 635/667 nm fluorescence, primary screen (AID 1133); settings: FGF2, fluorescence 635/667, higher = more signal
Chain of Fibroblast growth factor 2 (Homo sapiens) (P09038 whole entry, looked up): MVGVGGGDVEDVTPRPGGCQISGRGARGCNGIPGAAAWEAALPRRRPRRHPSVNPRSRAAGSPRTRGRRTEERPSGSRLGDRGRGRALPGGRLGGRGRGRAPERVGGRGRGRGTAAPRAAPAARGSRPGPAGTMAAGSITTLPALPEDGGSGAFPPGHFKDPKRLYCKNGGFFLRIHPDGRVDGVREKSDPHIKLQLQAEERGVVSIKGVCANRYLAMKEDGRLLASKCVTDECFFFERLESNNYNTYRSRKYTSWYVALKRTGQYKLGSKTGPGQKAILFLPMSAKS

[7] = JC-1 mitochondrial potential readout, lung cancer cells – cell-based, A549, JC-1 fluorescence, basal, 24 h, 100 nL, profiling panel (AID 1138); settings: higher = more signal;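 also: A549 lung adenocarcinoma cells under basal conditions with no added stimulus; test concentration not given here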
Lefty1 = Lefty1 protein binding to printed compounds – biochemical, small-molecule microarray, 635/667 nm fluorescence, primary screen (AID 1139); settings: fluorescence 635/667, higher = more signal
[8] = tested on: wheat germ agglutinin (Triticum aestivum), Alexa647-labelled; test: Alexa647-WGA lectin binding to printed small molecules – biochemical, small-molecule microarray, 635/667 nm fluorescence, artefact control for SMM control-protein annotation, profiling panel (AID 1140); settings: WGA-A647 binding, 635 nm fluorescence, higher = more signal;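 also: score merges 667 nm feature emission with signal to noise over triplicate slides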
[9] = target: Luciferin 4-monooxygenase (Photinus pyralis) (UniProt P08659); test: inhibition of purified Photinus pyralis luciferase – biochemical, luminescence, purified enzyme, 2006 set, primary screen (AID 1141); settings: purified firefly luciferase, SteadyGlo luminescence, 30 min; higher = more signal, called active from +8 up or from −8 down;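 also: cell-free assay with purified firefly luciferase at 100 ng per well in PBS; test concentration not given here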
Chain of Luciferin 4-monooxygenase (Photinus pyralis) (P08659 whole entry, looked up): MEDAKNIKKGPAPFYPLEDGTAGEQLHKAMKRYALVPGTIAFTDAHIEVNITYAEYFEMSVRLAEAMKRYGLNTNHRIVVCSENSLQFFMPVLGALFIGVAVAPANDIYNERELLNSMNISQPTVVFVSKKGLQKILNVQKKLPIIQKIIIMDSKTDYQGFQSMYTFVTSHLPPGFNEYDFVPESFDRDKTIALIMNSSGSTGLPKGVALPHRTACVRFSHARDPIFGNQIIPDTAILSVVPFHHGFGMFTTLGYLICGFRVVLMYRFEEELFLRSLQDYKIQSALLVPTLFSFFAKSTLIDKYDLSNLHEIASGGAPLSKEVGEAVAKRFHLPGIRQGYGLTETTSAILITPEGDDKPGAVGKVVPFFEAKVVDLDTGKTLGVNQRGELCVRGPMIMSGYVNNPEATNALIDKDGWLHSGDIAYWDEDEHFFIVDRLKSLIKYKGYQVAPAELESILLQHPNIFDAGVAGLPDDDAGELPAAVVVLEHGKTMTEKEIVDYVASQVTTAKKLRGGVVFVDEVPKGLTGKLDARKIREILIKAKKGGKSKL

[10] = tested on: Wnt5a (protein binding on small-molecule microarray); test: small molecules binding Wnt5a protein – biophysical, small-molecule microarray, 635/667 nm fluorescence, primary screen (AID 1142); settings: 635 nm fluorescence, higher = more signal;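 also: fluorescence read at 667 nm with signal to noise per printed feature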
[11] = ATP-based viability of Huh7 replicon cells – cell-based, CellTiter-Glo luminescence, basal, 48 h, cytotoxicity control for HCV replication inhibitor project, primary screen (AID 1143); settings: higher = more signal, called active from +8 up or from −8 down;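 also: Huh7 hepatoma cells carrying a hepatitis C replication reporter with no stimulus; test concentration not given here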
[12] = Pseudomonas biofilm growth suppression – PAO1 strain, BacTiter-Glo luminescence, LB-PBS, primary screen (AID 1144); settings: P. aeruginosa PAO1 biofilm, 12 h, higher = more signal
[13] = basal CRE-LacZ reporter activity in PC12 – cell-based, unstimulated, primary screen (AID 1145); settings: no forskolin, luminescence, 4.5 h, higher = more signal, called active from +8 up or from −8 down
[14] = forskolin-driven CRE-LacZ activity in PC12 – cell-based, CRE-LacZ reporter, forskolin-stimulated, primary screen (AID 1146); settings: luminescence, 4.5 h, higher = more signal, called active from +8 up or from −8 down;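 also: PC12 cells with 6xCRE LacZ reporter stimulated by forskolin 10 µM; beta-galactosidase reporter signal reflecting CREB driven transcription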
[15] = target: Streptavidin (Streptomyces avidinii) (UniProt P22629); test: compounds binding control protein streptavidin – biophysical, small-molecule microarray, 635/667 nm fluorescence, artefact control for SMM compound annotation, primary screen (AID 1147); settings: higher = more signal;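 also: signal reflects streptavidin binding to arrayed compounds as a control protein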
Chain of Streptavidin (Streptomyces avidinii) (P22629 whole entry, looked up): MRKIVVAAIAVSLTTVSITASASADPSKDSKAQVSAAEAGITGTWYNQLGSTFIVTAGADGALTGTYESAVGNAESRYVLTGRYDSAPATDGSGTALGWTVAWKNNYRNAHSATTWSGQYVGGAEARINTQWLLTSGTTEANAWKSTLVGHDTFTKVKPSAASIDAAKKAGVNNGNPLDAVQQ

[16] = probe aInhba binding on compound microarray – biochemical, small-molecule microarray, 635/667 nm fluorescence, primary screen (AID 1148); settings: higher = more signal;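 also: score merges 667nm spot fluorescence with signal-to-noise for antibody binding to printed compounds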
Torsin-1A (Homo sapiens) [17] = target: Torsin-1A (Homo sapiens) (UniProt O14656); test: TOR1A wild-type binding on microarray – cell lysate, small-molecule microarray, lysate, 635/667 nm, primary screen (AID 1149); settings: COS7 hTOR1A-WT lysate, 635 nm fluorescence, higher = more signal
Chain of Torsin-1A (Homo sapiens) (O14656 whole entry, looked up): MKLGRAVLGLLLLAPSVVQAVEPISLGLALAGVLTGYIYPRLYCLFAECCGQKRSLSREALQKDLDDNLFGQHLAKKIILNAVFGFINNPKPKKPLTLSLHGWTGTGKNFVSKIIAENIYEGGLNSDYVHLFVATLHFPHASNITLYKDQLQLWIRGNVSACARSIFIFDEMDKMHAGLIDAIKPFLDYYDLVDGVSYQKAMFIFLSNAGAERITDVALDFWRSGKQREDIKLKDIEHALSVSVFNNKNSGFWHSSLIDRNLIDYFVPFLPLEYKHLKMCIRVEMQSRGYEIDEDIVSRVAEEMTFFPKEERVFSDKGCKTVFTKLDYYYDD

Torsin-1A (Homo sapiens) [18] = target: Torsin-1A (Homo sapiens) (UniProt O14656); test: torsin A mutant lysate binding on microarrays – cell lysate, small-molecule microarray, COS7 lysate, 635/667 nm fluorescence, primary screen (AID 1150); settings: COS7 hTOR1A mutant lysate, 635 nm fluorescence, higher = more signal;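 also: score pools 667 nm emission and signal to noise measuring lysate protein binding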
[19] = tested on: Sonic hedgehog protein (Shh); test: Sonic hedgehog microarray binding compounds – biochemical, small-molecule microarray, 635/667 nm fluorescence, primary screen (AID 1151); settings: 635 nm fluorescence, higher = more signal;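 also: Shh protein binding to compounds spotted on small-molecule microarray slides; score combines spot fluorescence intensity with signal-to-noise across triplicate slides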

SMILES | composite z-score [1] | composite z-score [2] | composite z-score [3] | composite z-score [4] | composite z-score [5] | composite z-score [6] | z-score [7] | composite z-score (Lefty1) | composite z-score [8] | z-score [9] | composite z-score [10] | z-score [11] | z-score [12] | z-score [13] | z-score [14] | composite z-score [15] | composite z-score [16] | composite z-score (Torsin-1A (Homo sapiens) [17]) | composite z-score (Torsin-1A (Homo sapiens) [18]) | composite z-score [19]
COC(=O)C1=C(C)N(Cc2ccccc2)[C@]23O[C@](C(=O)OC)(C(=O)N2[C@@H]1c1ccccc1)[C@H]1CCOC(=O)[C@H]13 | 0.038 | 0.192 | 0.149 | 0.628 | 0.384 | 0.52 | 0.328 | 1.41 | 0.84 | -0.431 (inactive) | 0.313 | -0.147 (inactive) | -1.02 (inactive) | 0.286 (inactive) | -0.213 (inactive) | 0.0391 | -0.0118 | 0.252 | 0.22 | 1.05
N#Cc1ccc(NN2C(C(O)c3cccc4ccccc34)C=CC3C(=O)N(c4ccccc4)C(=O)C32)cc1 (stereo not given) | 1.06 | 1.24 | 0.413 | 0.965 | 1.23 | -0.24 | 1.11 | 0.279 | 1.24 | 0.512 (inactive) | 0.305 | 0.128 (inactive) | -0.811 (inactive) | -0.708 (inactive) | -0.302 (inactive) | 1.75 | 0.49 | 0.612 | 0.358 | -0.335
[N-]=[N+]=NCc1ccccc1C[C@]1(C(=O)NCc2ccccc2)N=C(c2ccc(OCCCO)cc2)O[C@H]1c1ccccc1N=[N+]=[N-] | 1.99 | 1.17 | 1.54 | 0.967 | 0.931 | 1.49 | -0.711 | -0.875 | 0.285 | -4.08 (inactive) | 0.729 | -4.38 (inactive) | -0.144 (inactive) | 0.493 (inactive) | -0.951 (inactive) | 0.83 | -0.287 | -0.0818 | 0.334 | -0.46
CCOC(=O)CCN1C(=O)[C@H]2[C@H]3[C@H](O)C=CC(=O)[C@@H]3CC[C@H]2C1=O | 0.147 | 0.621 | 0.122 | 0.11 | 0.488 | 0.49 | 0.0322 | 0.345 | 0.307 | -0.371 (inactive) | -0.244 | 0.507 (inactive) | -0.281 (inactive) | -0.115 (inactive) | -0.297 (inactive) | 0.225 | 0.0104 | 0.327 | -0.364 | 0.425
COC(=O)[C@@H]1N=C(c2ccc(OCCCO)cc2)O[C@@H]1c1ccccc1N=[N+]=[N-] | 1.99 | 1.21 | 0.942 | 0.077 | 0.499 | -0.253 | 0.484 | -0.394 | 1.04 | -17.9 (active) | 0.122 | -2.72 (inactive) | -0.943 (inactive) | 1.7 (inactive) | -0.826 (inactive) | 0.937 | 0.168 | 0.131 | 0.51 | -0.0259
